{
  "source": "PubChem BioAssay (NCATS)",
  "key": {"[1]": {"assay": "qHTS of pediatric cancer cell lines to identify multiple opportunities for drug repurposing: Confirmatory screen for Saos-2 cells (AID 1347127); note: potency is the fitted concentration of half-maximal effect; nearly all actives have a fitted effect of over 60% in size", "settings": "Saos-2 osteosarcoma cell viability", "how_it_was_run": "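Cells (500-1,000/well) rested 5 h, then received compounds for 48 h; metabolically active cells were measured by CellTiter-Glo luminescence. Final concentrations spanned up to 46 µM (MIPE, 11-point) or 0.59 nM-46 µM (NPC, 8-point) in primary screens, 11-point in follow-ups.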"}, "[2]": {"test_system": "Zika virus NS2B-NS3 protease (linked construct)", "assay": "Confirmatory screen NINDS AMC qHTS for Zika virus inhibitors (AID 1347152); note: potency is the fitted concentration of half-maximal effect; nearly all actives have a fitted effect of over 70% in size", "settings": "Purified linked NS2B-NS3, AMC substrate fluorescence", "how_it_was_run": "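Purified NS2B-NS3 protease with NS2B hydrophilic domain linked to NS3 protease domain by flexible linker, 1 nM final in 10 mM Tris-HCl pH 8.0, 0.01% Tween 20. Compounds preincubated 15 min, room temperature; Bz-Nle-KRR-AMC 10 microM (Km 18.3 µM); 15-min fluorescence change, 4-parameter Hill fit.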"}, "[3]": {"assay": "ZIKV-mCherry secondary qHTS for Zika virus inhibitors (AID 1347158); note: top concentration of the series differs between compounds", "settings": "Vero cells, ZIKV-mCherry infection imaging, 48-72 h; series mostly up to 32.6 µM", "how_it_was_run": "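Vero, 5,000 cells/well, o/n 37 °C; cpd pin-transferred in DMSO; ZIKV-mCherry MOI 1, 48-72 h 37 °C; 32% PFA stock fix, Hoechst; imaged 10x DAPI/mCherry; mCherry+ threshold 450 RFU; % infection.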"}, "[4]": {"test_system": "Zika virus NS2B-NS3 protease (linked)", "assay": "384 well plate NINDS AMC confirmatory qHTS for Zika virus inhibitors (AID 1347163); note: potency is the fitted concentration of half-maximal effect; nearly all actives have a fitted effect of over 50% in size", "settings": "Recombinant NS2B-NS3 protease, Ac-VKTGKR-AMC fluorescence", "how_it_was_run": "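Linked NS2B-NS3 protease (final 5 nM, 30 nM or 60 nM) was preincubated with compounds (final up to 1 mM) for ~15 minutes. Ac-VKTGKR-AMC substrate (final 30 microM) then reacted for 25 minutes at room temperature in the dark. Fluorescence (ex 355/em 460 nm) was normalized to no-enzyme and no-inhibitor controls.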"}, "[5]": {"test_system": "Zika virus NS2B-NS3 protease (linked construct)", "assay": "384 well plate NINDS Rhodamine confirmatory qHTS for Zika virus inhibitors (AID 1347164); note: potency is the fitted concentration of half-maximal effect; nearly all actives have a fitted effect of over 65% in size", "settings": "rhodamine-110 peptide substrate fluorescence", "how_it_was_run": "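Linked protease at a final 5 nM, 30 nM or 60 nM was preincubated ~15 min with compounds, then given 10 microM Ac-LKRR-Rhodamine 110. Fluorescence (ex 485/em 538 nm) after 25 min in the dark at room temperature.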"}, "[6]": {"assay": "Confirmatory screen GU Rhodamine qHTS for Zika virus inhibitors qHTS (AID 1347157); note: nearly all actives have a fitted effect of over 70% in size", "settings": "purified enzyme assay, Rhodamine110 substrate fluorescence, 15 min; series mostly up to 114 µM", "excerpt": "Avindra Nath, Ph.D., National Institute of Neurological Disorders and Stroke (NINDS), Bethesda, MD\nRadhakrishnan Padmanabhan, Ph.D., Georgetown University (GU), Washington D.C.\nZika Virus causes congenital defects, including microcephaly and is associated with Guillain-Barre syndrome, eningoencephalitis and myelitis in infected adult. […] Using a target-based approach, we hope to establish a screening paradigm to uncover novel, cell-active NS2B-NS3 protease (Zika Virus) specific inhibitors from NCATS' collection of small molecules using qHTS.\nFour assay panel was created to identify potential Zika Virus inhibitors. […]\nBriefly, 3 microL of enzyme (25 nM final concentration), in assay buffer (10 mM Tris-HCl pH 8.0 with 0.01% Tween 20) were dispensed into a 1,536-well solid-bottom black plate (Greiner Bio One, Monroe, NC). […] Plates were then immediately read on a ViewLux High-throughput CCD imager (PerkinElmer, Waltham, MA) equipped with FITC fluorescence optics (480(20) nm excitation, 540(25) nm emission), then incubated (room temperature, protected from light) for 15 minutes (~15% conversion). The change in fluorescence intensity over the 15-minute reaction period was normalized against no-inhibitor and no-enzyme controls and the resulting percent inhibition data were fitted to a 4-parameter Hill equation. […]"}, "[7]": {"assay": "OV-KATE Cancer Cell Toxicity qHTS against the NCATS CANVASS Library (AID 1347345)", "settings": "OV-KATE cells viability, CellTiter-Glo luminescence, 72 h; series mostly up to 12.8 µM", "how_it_was_run": "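Following a 4 h pre-incubation of 1000 seeded cells, compounds were pinned in an 11-pnt dilution series and left for 72 h; viability then came from CellTiter-Glo.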"}},
  "note": "Inconclusive results are not listed. Activity calls are given as the source filed them. Calls come from the whole dose curve; as a rule, active = well fitted curve in the direction sought with a large enough effect; inconclusive = small, poorly fitted or top-dose-only effect, or another doubt; inactive = no such curve, though single readings can be large; an effect the other way counts as inactive or inconclusive.",
  "data": [
    {"compound": "CC(=O)OCC(=O)[C@@]1(O)CC[C@H]2[C@@H]3CCC4=CC(=O)C=C[C@]4(C)[C@@]3(F)[C@@H](O)C[C@@]21C", "values": [
      {"measurement": "Potency", "setting": "[1]", "value": "11.7 µM (active)"}
    ]},
    {"compound": "O=C(O)Cn1c(C(=O)Nc2nc(-c3ccccc3Cl)cs2)cc2ccccc21", "values": [
      {"measurement": "Potency", "setting": "[2]", "value": "21.5 µM (active)"},
      {"measurement": "outcome", "setting": "[3]", "value": "inactive"},
      {"measurement": "Potency", "setting": "[4]", "value": "70.8 µM (active)"},
      {"measurement": "Potency", "setting": "[5]", "value": "28.2 µM (active)"}
    ]},
    {"compound": "CN1C[C@@H]2C[C@H]1CN2c1cc2c(cc1F)c(=O)c(C(=O)O)cn2C1CC1", "values": [
      {"measurement": "Potency", "setting": "[2]", "value": "16.7 µM (active)"}
    ]},
    {"compound": "COc1ccccc1Oc1c(NS(=O)(=O)c2ccc(C(C)(C)C)cc2)nc(-c2ncccn2)nc1OCCO", "values": [
      {"measurement": "outcome", "setting": "[6]", "value": "inactive"}
    ]},
    {"compound": "C[C@@H]1O[C@@H](OC[C@H]2O[C@@H](Oc3c(-c4ccc(O)c(O)c4)oc4cc(O)cc(O)c4c3=O)[C@H](O)[C@@H](O)[C@@H]2O)[C@H](O)[C@H](O)[C@H]1O", "values": [
      {"measurement": "outcome", "setting": "[7]", "value": "inactive"}
    ]}
  ]
}
